A selection: hits, their analogues and other compounds. The true share with any hit is near 5.9%.
HepG2 tox: qHTS for Inhibitors of TGF-b: Cytotox Counterscreen; HepG2 CAGA-GFP viability, ATP luminescence, 18 h; Potency, µM (series often up to 46.1 µM), hits mostly cytotoxic; 410,000 tested, 0.76% active; AID 588856, 2011
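CellTiter-Glo luminescence gave cytotoxicity after 18 hours at 37 degrees C. The cells were HepG2 CAGA-GFP in 1% FBS DMEM, stimulated with 500 pg/mL TGF-beta after compound addition. %Activity was normalised to no-cell wells (complete cell-killing) and DMSO (no toxicity), and curves were fitted and classified.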
KB-3-1 tox: qHTS assay for MDR1-selective chemotherapeutics: Primary screen using the parental adenocarcinoma cell KB-3-1; KB-3-1 viability, CellTiter-Glo ATP luminescence, 72 h; Potency, µM (titrated, usually from 46.1 µM), hits mostly cytotoxic; 400,000 tested, 1.4% active; note: nearly all actives have a fitted effect of over 60% in size
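Here the drug-naive KB-3-1 line serves as comparator for MDR sub-line selectivity; cells received compound titrations, 72 h at 37 °C, then CellTiter-Glo readout.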
ATXN viability: Viability Counterscreen for Primary qHTS for Inhibitors of ATXN expression; S2 cells (HEK-293 line with an ATXN2-luciferase reporter) viability, CellTiter-Fluor protease fluorescence, 24 h; 400,000 tested, 0.49% active; Potency, µM (doses to about 56.7 µM), actives largely listed as cytotoxic; note: nearly all actives have a fitted effect of over 40% in size
TGFb inhibitor: qHTS for Inhibitors of TGF-b; Potency, µM (doses to about 46.1 µM), usual class: inhibitors; 410,000 tested, 1.2% active; HepG2 CAGA-GFP TGF-b/SMAD3 reporter, GFP fluorescence, 18 h; TGF-beta stimulated, 500 pg/mL final; note: nearly all actives have a fitted effect of over 65% in size
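Using HEPG2 CAGA-GFP reporter cells at 1000 cells/well, we pinned test compounds, stimulated with recombinant TGF-beta (500 pg/mL final) and measured total well GFP after 18 h.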
KB-V1 MDR tox: qHTS assay for MDR1-selective chemotherapeutics: Primary screen using the drug-selected MDR subline cells KB-V1 | Potency, µM (highest dose often 46.1 µM), usual class: cytotoxic | KB-V1 MDR cells viability, CellTiter-Glo, 72 h | 400,000 tested, 3.4% active | AID 1347076, 2019; note: nearly all actives have a fitted effect of over 60% in size
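Cells of the MDR subline KB-V1 are plated, dosed with compound at multiple concentrations, and incubated 72 h at 37 degrees C; CellTiter-Glo is then added and luminescence read after 10 min.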
ATXN2 expr inh: Primary qHTS for Inhibitors of ATXN expression; 360,000 tested, 0.72% active; Potency, µM (series often up to 57 µM), hits mostly inhibitors; HEK-293 ATXN2-luciferase reporter, luminescence, 24 h; note: nearly all actives have a fitted effect of over 55% in size
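qHTS (up to 57 uM final) was run with 24 h compound exposure of reporter cells at 37 °C. Each well was multiplexed: SteadyGlo luminescence measured ATXN2-luciferase expression after a fluorogenic Gly-Phe-AFC viability readout (25 uM final).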
Large screens that a line does not name were inactive; ! = not active in a repeat. Calls come from the whole dose curve; as a rule, active = well fitted curve in the direction sought with a large enough effect; inconclusive = small, poorly fitted or top-dose-only effect, or another doubt; inactive = no such curve, though single readings can be large; an effect the other way counts as inactive or inconclusive.

CCOC(=O)c1ccc(N2C(=O)c3n[nH]c(-c4cccs4)c3C2c2cccc(F)c2)cc1 (stereo not given)	TGFb inhibitor inconclusive (no result: KB-3-1 tox, ATXN viability, KB-V1 MDR tox, ATXN2 expr inh)
COc1ccc(-n2cccc2/C=C/[N+](=O)[O-])cc1	KB-3-1 tox inconclusive, TGFb inhibitor 18µM, KB-V1 MDR tox inconclusive, ATXN2 expr inh inconclusive (no result: ATXN viability)
Cc1cccc(CNC(=O)c2ccc(Cn3c(=O)c4cccn4c4cccnc43)cc2)c1	none (no result: KB-3-1 tox, ATXN viability, KB-V1 MDR tox, ATXN2 expr inh)
Cc1ccc2c(c1)c(=O)c(Br)c(C)n2Cc1ccccc1	KB-3-1 tox inconclusive, KB-V1 MDR tox 18.4µM
Cc1ccc2nc(Cl)c(/C=C/C(=O)c3ccco3)cc2c1	KB-3-1 tox inconclusive, TGFb inhibitor 12.6µM
Cc1ccc(C(=O)c2cc([N+](=O)[O-])ccc2N2CCCCC2)cc1C	KB-3-1 tox 2.9µM, ATXN viability inconclusive, TGFb inhibitor inconclusive, KB-V1 MDR tox 5.8µM
CC1(C)CC2(C)OC2C2(C1)N=NC(=Nc1ccccc1)O2 (stereo not given)	KB-3-1 tox inconclusive, ATXN viability 22.4µM, TGFb inhibitor 2.82µM
COCn1c(-c2ccc(OC)cc2)nc2ccccc21	ATXN viability inconclusive
CC(NC(=O)c1ccc(Cn2cc([N+](=O)[O-])cn2)o1)c1ccccc1 (stereo not given)	none
CCCc1ccc(OCc2ccc(C(=O)N3CCN(c4ccccn4)CC3)o2)c(OC)c1	TGFb inhibitor inconclusive, KB-V1 MDR tox 3.7µM, ATXN2 expr inh inconclusive
COc1ccc(N(C(=O)/C=C\C(=O)Nc2ccc(Cl)cc2)C(C(=O)NCc2ccco2)c2ccc(C)cc2)cc1 (stereo not given)	TGFb inhibitor 13µM (no result: KB-3-1 tox, ATXN viability, KB-V1 MDR tox, ATXN2 expr inh)
Cc1ccc(S(=O)(=O)N(C)Cc2ccc(C(=O)NN=C(CC(C)C)CC(C)C)cc2)cc1	KB-3-1 tox inconclusive, ATXN viability inconclusive, KB-V1 MDR tox 2.3µM
CCOC(=O)/C(C#N)=C/c1cc2ccccc2nc1Cl	none
CC(=O)c1ccc(Nc2nc(C(N)Cc3ccc(N)cc3)cs2)cc1 (stereo not given)	none
COc1ccc(C2Nc3ccccc3C(=O)N2c2ccccc2)cc1COc1ccccn1 (stereo not given)	none
COCCNC(=O)CSc1nc2ccccc2c(=O)n1CCC(=O)N1CCN(c2ccccc2)CC1	KB-V1 MDR tox inconclusive
COc1ccc(N(C)C(=O)c2cn(CC(C)C)c(=O)c3cc(OC)c(OC)cc23)c(OC)c1	HepG2 tox 7.1µM, KB-V1 MDR tox inconclusive
CCCCOc1ccc(C(=O)NCCC(=O)NCCCC(=O)OCC)cc1	none
CSCCC(c1nc2ccccc2[nH]1)n1c(=O)c(-c2ccco2)nc2ccccc21 (stereo not given)	KB-V1 MDR tox inconclusive (no result: HepG2 tox, ATXN viability, TGFb inhibitor, ATXN2 expr inh)
COc1ccc(CC(=O)NC(=S)Nc2ccc(S(N)(=O)=O)cc2)cc1	none
Cc1ccc(S(=O)(=O)N2CCCN(C)c3nc4ccccc4nc32)cc1	KB-V1 MDR tox 16µM
CN1CCN(C(c2ccc(Cl)cc2)c2cc(Cl)c3cccnc3c2O)CC1 (stereo not given)	HepG2 tox 25.1µM, KB-3-1 tox inconclusive, ATXN viability inconclusive, TGFb inhibitor inconclusive, KB-V1 MDR tox inconclusive, ATXN2 expr inh inconclusive
Cc1ccc2cc3cc(C(=O)N4CCN(c5ccccc5)CC4)oc3nc2c1	none (no result: KB-3-1 tox, ATXN viability, KB-V1 MDR tox, ATXN2 expr inh)
O=C(O)c1cccc(NC2=C(n3nnc4ccccc43)C(=O)c3ccccc3C2=O)c1	ATXN viability inconclusive (no result: ATXN2 expr inh)
O=C(Nc1nc2ccccc2s1)c1cc(-c2ccccc2)nn1-c1ccccc1	KB-3-1 tox inconclusive, KB-V1 MDR tox 21µM
CCCCSc1ncc(C(=O)OCC)c(N)n1	none
Clc1ccc(-n2c(Cc3ccccc3)nnc2SCc2nc(-c3cccs3)no2)cc1	KB-3-1 tox inconclusive, TGFb inhibitor inconclusive, KB-V1 MDR tox inconclusive
CCC(Sc1nc2c(sc3ccccc32)c(=O)n1CCCC(=O)NC1CCCC1)C(=O)Nc1cccc(OC)c1 (stereo not given)	TGFb inhibitor inconclusive (no result: KB-3-1 tox, ATXN viability, KB-V1 MDR tox, ATXN2 expr inh)
O=c1[nH]ncc(N/N=C\c2cccs2)c1Cl	KB-3-1 tox inconclusive, KB-V1 MDR tox 3.3µM
CCN1CCN(c2nc(N)c([N+](=O)[O-])c(Nc3cccc(C)c3)n2)CC1	KB-3-1 tox inconclusive, ATXN viability inconclusive, TGFb inhibitor inconclusive, KB-V1 MDR tox 3.26µM
O=C(/C=C/c1ccc(F)cc1)Nc1ccc(S(=O)(=O)N2CCOCC2)cc1	none
CC(C)(C)OC(=O)NCCCCCNC(=O)c1nc[nH]c1C(=O)NCCCCCNC(=O)OC(C)(C)C	KB-3-1 tox inconclusive, ATXN viability 25.1µM, TGFb inhibitor inconclusive, KB-V1 MDR tox inconclusive, ATXN2 expr inh 22.4µM
CCCCCCSc1cc(-c2nc3cc(C)ccn3c2NCCCC)ccc1OC	TGFb inhibitor inconclusive, KB-V1 MDR tox 21µM!, ATXN2 expr inh inconclusive (no result: ATXN viability)
COc1ccc(C(=O)NCCc2ccccc2)cc1OC	none
Cc1ccc(N(Cc2cccs2)C(=O)c2ccccc2)cc1	none
Cc1cc(N2CCC(C(=O)Nc3ccccc3Cl)CC2)n2nc(C)c(-c3ccc(Cl)cc3)c2n1	KB-V1 MDR tox inconclusive
Cc1cccc(NC(=O)C2CCN(c3nccc(C)n3)CC2)c1	KB-V1 MDR tox 15µM
CCCCCCSc1cc(-c2nc3cnccn3c2NCCCC)ccc1OC	TGFb inhibitor inconclusive, ATXN2 expr inh inconclusive (no result: ATXN viability)
COc1cccc(C(=O)NCCS(=O)(=O)NCc2ccc3c(c2)OCO3)c1	KB-V1 MDR tox 18.4µM
COc1ccc(S(=O)(=O)N2CCN(C)CC2)cc1	none
NC1=NC[C@@H](Cc2ccc(O)cc2)N1CCc1cc(C(F)(F)F)cc(C(F)(F)F)c1	none
Cc1cc(Cl)ccc1NC(=O)CN1C(=O)NC2(CCCC2)C1=O	KB-3-1 tox inconclusive
COc1cccc(NC(=O)CN(C)C(=O)CC2Sc3ccccc3NC2=O)c1 (stereo not given)	KB-V1 MDR tox 23µM
Cc1ccc(C(=O)N2CCc3ccccc3C2)cc1S(=O)(=O)N1CCOCC1	KB-V1 MDR tox inconclusive
Cc1ccc(C)c(NC(=O)C(Sc2ncnc3ccccc23)c2ccccc2)c1 (stereo not given)	KB-V1 MDR tox 16µM
C=CS(=O)(=O)c1ccc(Oc2ccc(S(=O)(=O)C=C)cc2)cc1	HepG2 tox 3.16µM, KB-3-1 tox inconclusive, ATXN viability 5.01µM, KB-V1 MDR tox inconclusive, ATXN2 expr inh 8.91µM

Compound activity as filed in PubChem.
